Bioassay records from PubChem.
Most compounds without a hit are left out; they make up all but 15% or so of the library.
TDP1 cell CPT: qHTS for Inhibitors of human tyrosyl-DNA phosphodiesterase 1 (TDP1): qHTS in cells in presence of CPT; chicken DT40 Tdp1-/-;hTDP1 cells + 20 nM CPT, ATP luminescence, 48 h; Potency, µM (highest dose often 46.2 µM), without a hit: at the top dose activity change, negative = growth inhibition, hits mostly inhibitors; 420,000 tested, 12% active; AID 686979, 2013; note: nearly all actives have a fitted effect of over 55% in size
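Chicken DT40 Tdp1-/- cells complemented with human TDP1, 400 cells/well, exposed to compounds plus 20 nM camptothecin for at least 48 h at 37 C; viability read as ATP content by CellTiter-Glo luminescence.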
TDP1 cell noCPT: qHTS for Inhibitors of human tyrosyl-DNA phosphodiesterase 1 (TDP1): qHTS in cells in absence of CPT. Potency, µM (titrated, usually from 46.2 µM), inactives show at the top dose activity change, negative = growth inhibition, most hits filed as inhibitors. DT40 Tdp1-/- hTDP1 cells, no CPT, ATP luminescence, 48 h. AID 686978, 2013. 420,000 tested, 15% active; note: nearly all actives have a fitted effect of over 55% in size
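Luminescent ATP content (CellTiter-Glo) served as the growth readout. Knockout chicken DT40 cells expressing human TDP1 were exposed to compounds without camptothecin for a minimum 48 hr at 37 °C.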
12-LOX inh: Primary qHTS assay for inhibitors of human arachidonate 12S-lipoxygenase (ALOX12): Round 2 | Potency, µM (top dose mostly 108 µM), inactives show at the top dose activity change, negative = inhibition, hits mostly inhibitors | purified 12hLO, xylenol orange hydroperoxide absorbance | 580,000 tested, 1.1% active
Target sequence (P18054 whole entry, looked up): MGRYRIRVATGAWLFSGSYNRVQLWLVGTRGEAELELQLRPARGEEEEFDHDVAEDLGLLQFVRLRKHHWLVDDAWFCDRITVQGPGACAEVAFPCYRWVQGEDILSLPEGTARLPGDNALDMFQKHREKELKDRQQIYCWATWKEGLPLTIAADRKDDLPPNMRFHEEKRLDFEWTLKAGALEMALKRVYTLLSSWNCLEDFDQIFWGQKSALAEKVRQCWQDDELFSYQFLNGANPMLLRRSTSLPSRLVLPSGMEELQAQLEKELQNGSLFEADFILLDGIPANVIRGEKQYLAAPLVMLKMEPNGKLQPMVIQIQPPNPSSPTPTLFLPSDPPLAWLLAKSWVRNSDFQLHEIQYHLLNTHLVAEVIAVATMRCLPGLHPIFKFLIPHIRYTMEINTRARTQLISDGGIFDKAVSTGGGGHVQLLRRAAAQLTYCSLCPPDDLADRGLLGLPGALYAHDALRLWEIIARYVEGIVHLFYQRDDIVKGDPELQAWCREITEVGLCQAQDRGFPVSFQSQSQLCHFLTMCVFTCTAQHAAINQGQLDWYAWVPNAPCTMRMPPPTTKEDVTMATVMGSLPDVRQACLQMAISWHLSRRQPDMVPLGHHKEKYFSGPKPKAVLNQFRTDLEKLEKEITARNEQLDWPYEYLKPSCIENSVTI
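Hydroperoxide product was detected by ferrous iron/xylenol orange as the 573 to 405 nm absorbance ratio. Arachidonic acid at 40 uM (final) was turned over for 30 min at room temperature by 150 nM human 12hLO, pH 7.0 Hepes buffer, after 15 min compound preincubation.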
Gal4-VP16 FLuc: VP16 counterscreen qHTS for inhibitors of ROR gamma transcriptional activity. Drosophila S2 Gal4-VP16 UAS-luciferase, luminescence, 20 h. Potency, µM (highest dose often 53.6 µM), for inactives: at the top dose activity, negative = inhibition, hits mostly inhibitors. 310,000 tested, 3.5% active;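 note: Gal4-VP16 expression switched on by copper sulfate through the metallothionein promoter; nearly all actives have a fitted effect of over 50% in size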
ELG1 repair inh: qHTS screen for small molecules that inhibit ELG1-dependent DNA repair in human embryonic kidney (HEK293T) cells expressing luciferase-tagged ELG1; AID 504467, 2011; 330,000 tested, 2.3% active; HEK293T ELG1-luciferase reporter, luminescence, 16 h; DNA damage induced by 5-fluorouridine; Potency, µM (titrated, usually from 46.1 µM), without a hit: at the top dose activity change, negative = inhibition, most hits filed as inhibitors; note: nearly all actives have a fitted effect of over 55% in size
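HEK293T cells expressing luciferase-tagged ELG1 (2,000/well) received 5-Fluorouridine plus compound or DMSO for 16 hr at 37 °C. Luciferase was read by ONE-Glo luminescence after 30 min at room temperature.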
RORg inh: qHTS for inhibitors of ROR gamma transcriptional activity. Drosophila S2 Gal4-RORgamma UAS-luciferase reporter, 20 h. Potency, µM (doses to about 53.6 µM), for inactives: at the highest dose activity change, negative = inhibition, actives largely listed as inhibitors. 310,000 tested, 5.4% active; note: nearly all actives have a fitted effect of over 60% in size
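Drosophila Schneider cells stably carrying a metallothionein-driven Gal4 DBD–ROR gamma fusion and a UAS-Photinus luciferase reporter were exposed to compound for 1 hr, then induced with copper sulfate (700 uM final) for 20 hr at ambient temperature before luminescence reading.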
An asterisk follows results filed as active; ? = inconclusive; . = not tested or not shown; [ ] = dose if it differs, or a comment. Calls come from the whole dose curve; as a rule, active = well fitted curve in the direction sought with a large enough effect; inconclusive = small, poorly fitted or top-dose-only effect, or another doubt; inactive = no such curve, though single readings can be large; an effect the other way counts as inactive or inconclusive. % is set by controls: 0 for no effect and ±100 for the full control effect; potency is the fitted concentration of half-maximal effect.

SMILES	TDP1 cell CPT	TDP1 cell noCPT	12-LOX inh	Gal4-VP16 FLuc	ELG1 repair inh	RORg inh
CCn1c(=O)c(C(=O)NNC(=O)c2ccccc2F)c(O)c2ccccc21	?	18µM*	24%	?	5%	7.9µM*
O=S(=O)(c1ccc2c(c1)CCO2)N1CCN(Cc2ccccc2)CC1	.	.	19%	.	.	.
O=C(CN1CCN(c2ccccc2O)CC1)Nc1nc(-c2ccc(F)c(F)c2)cs1	.	.	-44%	.	.	.
CCSc1nc2ccccc2n1C(=O)c1ccc(S(=O)(=O)N2CCCCCC2)cc1	0%	?	10%	-10%	8%	2%
CC1CCCCC1NC(=O)CCC1CCCO1 (centres undefined)	.	.	12%	.	.	.
Cc1ccc(C(c2cc(Cl)c3cccnc3c2O)N2CCN(C)CC2)cc1 (centres undefined)	?	?	.	0.71µM*	16µM*	1.3µM*
Cc1nn(Cc2ccc(Cl)cc2Cl)c(C)c1NC(=O)C1C2CCC(O2)C1C(=O)O (centres undefined)	?	15µM*	?	-14%	?	?
COc1ccc(CCN(C(=O)C(F)(F)F)C(C(=O)NC2CCCC2)c2cccs2)cc1OC (centres undefined)	7.3µM*	1.8µM*	12%	7%	-11%	7%
CC(C)(C)NC(=O)C(c1ccc(-c2ccccc2)cc1)N(C[C@H]1CC[C@@H]([C@@H]2CC[C@H](CO)O2)O1)C(=O)c1ccccc1F (some centres undefined)	29µM*	16µM*	.	.	?	.
COc1ccc(Cl)cc1NC(=O)CN(C)CC(=O)Nc1ccc(Br)cc1	?	?	57%	-3%	-3%	?
C[C@@]12C(=O)Nc3cc(Cl)ccc3C(=O)N1[C@H]1c3cc(Br)ccc3OC[C@@H]1[C@@H]2c1ccccc1	15µM*	23µM*	-4%	.	?	.
COc1cccc(-c2noc(C3CCCN(C(=O)Cc4ccccc4)C3)n2)c1 (centres undefined)	18µM*	18µM*	-11%	23%	?	27%
COc1ccc(C2=CC(=O)C[C@H](c3ccc(F)cc3)C2)cc1F	21µM*	?	1%	.	?	.
CCNC(=O)NC(=O)C(C)OC(=O)CSc1ccc(Br)cc1 (centres undefined)	.	.	0%	.	.	.
COc1cc(-c2cc(NC(C)=O)c3ncc(-c4cc(OC)c(OC)c(OC)c4)n3c2)cc(OC)c1OC	8.2µM*	7.3µM*	0%	.	.	.
Cc1cc(NC(=O)c2nc3ccccc3nc2N2CCN(C)CC2)ccc1Br	.	.	3%	.	.	.
Clc1ccc(/C=N/NC2=Nc3cccc4cccc2c34)cc1	?	?	-11%	14µM*	?	2µM*
CC(CC(=O)Nc1ccc2c(c1)c(=O)n(C)n2Cc1ccc(F)cc1)C(F)(F)F (centres undefined)	?	?	8%	.	.	.
CC/C(CC(=O)C(F)(F)F)=N\NC(=O)/C(C#N)=C/N(C)C	2%	8%	11%	?	1%	7.1µM*
CC1CN(CCS(=O)c2ccccc2)CC(C)O1 (centres undefined)	.	.	-1%	.	.	.
CC(NC(=O)c1cc2ccccc2oc1=O)c1ccc(C(F)(F)F)cc1 (centres undefined)	.	.	-30%	.	.	.
O=C(Sc1ccc(Sc2ccc(SC(=O)c3ccco3)cc2)cc1)c1ccco1	.	.	10%	.	.	.
CCOc1ccc2oc(C(=O)N3CCN(Cc4ccccc4)CC3)c(C)c2c1	?	?	13%	-7%	-29%	?
Cc1ccc(C)c(/C=C/C(=O)c2ccccc(=O)c2O)c1	10µM*	6.5µM*	20µM*	5µM*	?	3.2µM*
O=C(c1cc(C(F)(F)F)cc(C(F)(F)F)c1)N1CCC2(CC1)CCN(c1ccncc1)CC2	26µM*	18µM*	-2%[57.4 µM]	-3%	.	-10%
SMILES	TDP1 cell CPT	TDP1 cell noCPT	12-LOX inh	Gal4-VP16 FLuc	ELG1 repair inh	RORg inh
CC(C(=O)N(C)CC(=O)Nc1ccccc1C(F)(F)F)N(C)Cc1ccccc1Br (centres undefined)	.	.	-4%	.	.	.
COC(=O)c1ccc(/C=C2\SC(=S)N(CCCC(=O)NCCCN3CCOCC3)C2=O)cc1	?	23µM*	?	1.8µM*	-10%	2.2µM*
CCCCCCNC(=O)n1cc(F)c(=O)[nH]c1=O	11µM*	15µM*	0%	-10%	.	-7%
Cc1ccc(S(=O)(=O)c2cc3c(=O)n4ccccc4nc3n(Cc3ccco3)c2=N)cc1C	?	?	0%	18µM*	-1%	?
CCOc1ccc(/C=C/c2ccc3ccccc3[n+]2C)cc1OCC	4µM*	2µM*	.	.	.	.
COc1ccc(-c2csc(NC3CCCCC3)n2)c(OC)c1	-3%	?	?	-3%	?	-30%
